According to publication PMC5540273 (PLoS ONE, 2017):

system: T1, p38-gamma; conditions: concentration: 1 μM, replicates: in singlicate; n = 1
T1 construct: gene MAPK12
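Note: KINOMEscan kinase panel screen.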

Structure (SMILES) | %Inh [%]
CC[C@@H]1CO[C@H](C(=O)Nc2ccccc2)CN1c1cc(-c2ccc3c(N)n[nH]c3c2)nc(NC)n1 [GSK2376236] | 0
Cn1cnc2c(N)ncnc21 [SKF-97623] | 0
Cc1cccc2c(-c3ccncn3)c(-c3ccc(F)cc3)nn12 [GW515532] | 20
Cc1ccc(NC(=O)c2ccc(Cl)cc2)cc1-c1ccc(C(=O)Nc2ccncc2)cc1 [GSK1398467] | 0
COc1ccc(CSc2nnc(-c3ccc4nccn4c3)o2)cc1C(F)(F)F | 3
COc1ccc(Nc2nccc(N3CCC(NC(=O)C(C)c4ccc(Cl)cc4)CC3)n2)cc1 (centres unmarked) [GSK1379812] | 2
CCn1c(-c2c(N)noc2C)nc2cnccc21 [SB-737856] | 0
Fc1ccc(-c2nc3n(c2-c2ccncc2)CCS3)cc1 [GI98581] | 0
COc1cccc(CNC(=O)NC2CCN(c3ccnc(Nc4ccc(F)cc4)n3)C2)c1 (centres unmarked) [GSK1379723] | 0
COc1ccc(CSc2nnc(-c3ccc4ncsc4c3)o2)cc1C(F)(F)F | 0
CS(=O)(=O)CCNCc1nc(-c2ccc3ncnc(Nc4ccc(OCc5ccccc5)c(Cl)c4)c3c2)cs1.Cl [GW582764] | 0
O=C(Nc1n[nH]c2nc(-c3cccs3)c(Br)cc12)C1CCCC1 [SB-743341] | 13
CNc1cc(-c2ccc3c(N)n[nH]c3c2)nc(N)n1 [GSK2224810] | 0
COc1cc2ncnc(Nc3cccc(Br)c3)c2cc1OC.Cl [GI230329] | 66
CC(=O)c1c(C)c2cnc(Nc3ccc(N4CCNCC4)cn3)nc2n(C2CCCC2)c1=O | 6
COc1nccc(-c2c(-c3ccc(F)cc3)ncn2CCCN2CCOCC2)n1 [SB-282852] | 46
O=C1NC(=O)C(c2ccc(Cl)cc2)=C1Nc1cccc(Cl)c1 [SB-317651] | 11
CS(=O)(=O)Cc1ccc(Nc2nccc(-c3c(-c4cccc(NC(=O)C5CCCCC5)c4)nn4ncccc34)n2)cc1 [GSK350559] | 43
CNc1nc(-c2ccc3c(N)n[nH]c3c2)cc(N2C[C@@H](C(=O)NC3CCCCC3)OC[C@H]2C)n1 [GSK2375584] | 23
CNC(=O)c1ccc(C)c(-n2c(C)cc(OCc3ccc(F)cc3F)c(Br)c2=O)c1 | 0
Cc1ccc(NC(=O)Nc2ccccc2F)cc1-c1ccc(C(=O)Nc2ccncc2)cc1 [GSK1398477] | 0
Nc1nccc(-c2c(-c3ccc(F)cc3)ncn2C2CCN(Cc3ccccc3)CC2)n1 [SB-219980] | 0
CNc1nc(-c2ccc3c(N)n[nH]c3c2)cc(N2C[C@@H](C(=O)Nc3ccccc3)CC[C@H]2C)n1 [GSK2298859] | 0
